Source: PubChem (National Center for Advancing Translational Sciences (NCATS))
Compounds with a hit are over-represented: about 0.93% of the library has one in this group of screens.
MBNL1 CUG block: inhibitors of human MBNL1 binding to CUG repeat RNA; 280,000 compounds, 0.036% hits; AID 2675; TR-FRET MBNL1-His/biotin-(CUG)12 binding, 665/545 ratio; Potency, µM (titrated, usually from 57.5 µM), usual class: inhibitors; active = well fitted inhibition curve with a large enough effect in the signal ratio, with a control signal flat, not every such curve was filed as active; inconclusive = small, poorly fitted or top-dose-only effect, or effect the other way, or a change in a side signal; inactive = no such curve, though single readings can be large or run the other way; the % refers to the signal ratio
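Inhibition of protein-RNA binding appears as loss of TR-FRET between terbium anti-His antibody on MBNL1-His and streptavidin-XL665 on biotin-(CUG)12. Activity is normalized to buffer-only and uninhibited-complex controls.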
Six1-Eya2 inh: Six1/Eya2 interaction inhibition; Q15475+O00167; AlphaScreen GST-Six1/His-Eya2 binding, biochemical; active compounds read low; activity change, % (concentration not given with the values); 360,000 compounds, 0.56% hits
Target sequence (O00167 whole entry, looked up): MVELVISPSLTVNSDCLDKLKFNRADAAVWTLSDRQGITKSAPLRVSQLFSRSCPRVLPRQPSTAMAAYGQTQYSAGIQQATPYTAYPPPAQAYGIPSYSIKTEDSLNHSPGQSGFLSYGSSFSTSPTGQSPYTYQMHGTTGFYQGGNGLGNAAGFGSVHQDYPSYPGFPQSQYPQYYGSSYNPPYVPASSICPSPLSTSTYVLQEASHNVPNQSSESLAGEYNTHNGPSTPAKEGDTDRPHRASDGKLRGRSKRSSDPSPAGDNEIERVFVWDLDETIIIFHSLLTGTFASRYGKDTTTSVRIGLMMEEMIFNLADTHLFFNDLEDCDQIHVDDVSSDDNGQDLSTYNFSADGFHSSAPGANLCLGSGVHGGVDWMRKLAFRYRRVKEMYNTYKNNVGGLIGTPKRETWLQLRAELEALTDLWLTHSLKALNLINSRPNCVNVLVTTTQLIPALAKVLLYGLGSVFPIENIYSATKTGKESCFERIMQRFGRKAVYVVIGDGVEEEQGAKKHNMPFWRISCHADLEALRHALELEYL
Target sequence (Q15475 whole entry, looked up): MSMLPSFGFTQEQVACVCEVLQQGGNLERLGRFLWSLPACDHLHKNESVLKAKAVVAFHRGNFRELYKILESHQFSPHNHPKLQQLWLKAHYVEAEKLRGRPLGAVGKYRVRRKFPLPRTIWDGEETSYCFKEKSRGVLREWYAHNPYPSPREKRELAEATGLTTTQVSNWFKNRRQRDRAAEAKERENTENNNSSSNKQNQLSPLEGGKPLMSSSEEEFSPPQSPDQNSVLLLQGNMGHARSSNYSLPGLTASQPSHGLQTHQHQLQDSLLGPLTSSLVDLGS
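Homogeneous AlphaScreen proximity assay pairing GST-Six1 with His-tagged Eya2 (added as 5X mix: 250 nM and 500 nM) in 50 mM Tris pH 8.0, 300 mM NaCl, 1 mM TCEP. Glutathione donor and nickel acceptor beads; 1 h, 37 °C, dark.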
CtBP-E1A inh: CtBP/E1A binding inhibition. AlphaScreen GST-E1A/His-CtBP binding, 1536-well; active compounds read low. activity change, % (concentration not given with the values). 340,000 compounds, 0.49% hits. AID 651724
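Homogeneous bead-based format: GST-tagged E1A captured on glutathione donor beads, His-tagged CtBP on nickel acceptor beads; compounds precede bead addition by 2 h at 37 °C.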
PKM2 activator: increases activity of human pyruvate kinase M2; P14618; purified PKM2, Kinase-Glo ATP luminescence, activation; response scale: 0% is enzyme alone, no compound; Potency, µM (top dose mostly 57.5 µM), usual class: activators; 260,000 compounds, 0.34% hits; AID 1631; active = well fitted activation curve with a large enough effect; inconclusive = small, poorly fitted or top-dose-only effect; inactive = no such curve, though single readings can be large or run the other way; note: nearly all actives have a fitted effect of over 55% in size
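hPK-M2, >95% pure; 0.1 mM ADP / 0.5 mM PEP final; imidazole pH7.2 buffer w/ 7 mM MgCl2, 50 mM KCl; 1 h RT; Kinase-Glo lum. Intermediate enzyme activity for dual inhibitor/activator qHTS.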
Numbers stand for hits; - = inactive; ? = inconclusive; . = not tested or not shown; [ ] = dose if it differs, or a comment. Cut-off read from the data, not from the text of the source, unless noted: active = activity change below about -65%; inconclusive = mostly about -30% to -63%; inactive = weaker than that.

SMILES	MBNL1 CUG block	Six1-Eya2 inh	CtBP-E1A inh	PKM2 activator
CCOC(=O)CCCCC(=O)c1[nH]c(=O)[nH]c1CSc1nc2ccccc2[nH]1	?	-	-	-
COc1ccc(CNC(=O)c2cc3c(C)nc4ccccc4c3o2)c(OC)c1	-	?	-	-
Oc1cccc(/C=N/NC(=S)NCCN2CCOCC2)c1O	-	-69	-94	-
Cc1ccc(OCC(=O)N/N=C/c2cn(C)c3ccccc23)cc1	-	-	-	-
CCOc1ccc(S(=O)(=O)N2CCN(C)CC2)cc1NC(=O)c1ccccc1F	-	-69.0	-	-
Fc1cccc(Cc2c(C3CCCCC3)nc3c4ccccc4ccn23)c1	.	-	-	.
COc1ccnc(CSC(N)=Nc2cccc(C(F)(F)F)c2)c1	-	-66.9	-	-
Cc1ccc(NCCN(C)C)c2c(=O)c3cc(O)ccc3sc12	.	?	-68	.
CC(C)c1cccc2cc3c(nc12)-c1cccc(=O)n1C3	.	.	.	-
C=CCN=c1scc(-c2ccco2)n1/N=C/c1ccc(O)c(O)c1O	-	-67	-78	-
COc1cccc(NC(=O)CCc2c(C)nc3nc(CNC(=O)c4cccc(F)c4)nn3c2C)c1	-	?	-76	.
CCN(CC)CCCNc1ccc2ncn3c4ccc(O)cc4c(=O)c1c23	.	?	-	.
Cn1c(Cn2cnc(Cl)c2Cl)nc2ccccc21	-	-	-	25µM
Nc1c(Br)cc(Br)c2c1C(=O)c1c(cccc1S(=O)(=O)O)C2=O	.	?	-74	.
CCc1n[nH]c(=S)n1/N=C/c1ccccn1	-	-	-	-
N#C/C(=N\Nc1ccc(Cl)cc1)C(=O)c1ccccc1	-	-	-	-
O=C(O)C1CCC1C(=O)Nc1nc(-c2ccc(Cl)s2)cs1 (configuration not stated)	-	-	-	-
CC1CC1C(=O)Nc1nc(-c2ccccn2)cs1 (configuration not stated)	-	-82	-70	-
COC(=O)[C@@]12C[C@@H](CC(=O)NCc3ccc(C)o3)C(=O)N(CCc3ccc(OC)c(OC)c3)C1=CCC(C)(C)C2	.	-	-	.
NC(CCc1ccccc1)c1csc(Nc2nncc3ccccc23)n1 (configuration not stated)	.	-	-	.
CC1CCC(NC(=O)C2CCN(S(=O)(=O)c3ccc4nc5c(c(C(=O)O)c4c3)CC(C)CC5)CC2)CC1 (configuration not stated)	-	-	.	-
O=C(CCCC(=O)Nc1cccc(Br)c1)N/N=C/c1cc([N+](=O)[O-])ccc1O	?	-67.0	-81.7	-
O=C(CSc1nnc(-c2cccnc2)o1)Nc1nccs1	.	-71	?	.
CCC1=Nc2cc(C(=O)NCc3ccco3)ccc2Sc2ccccc21	.	-	-	17.8µM
NC(=S)N/N=C/c1c[nH]c2ccccc12	?	-	-	-
SMILES	MBNL1 CUG block	Six1-Eya2 inh	CtBP-E1A inh	PKM2 activator
COCOCCn1cc(CN2CCS(=O)(=O)N(Cc3ccc(-c4ccc(Cl)c(Cl)c4)cc3)C(C(C)C)C2=O)nn1 (configuration not stated)	.	-	-	.
Cc1ccccc1NCc1ccc(O)c2ncccc12	-	-91	-95	-
CSCCC(C(=O)Nc1c(C)cccc1C)n1c(-c2cnc(C)cn2)nc2ccccc21 (configuration not stated)	.	-	-	.
COc1ccc(Nc2ccc(S(=O)(=O)N3CCCCCC3)cc2[N+](=O)[O-])cc1	-	?	-66	-
O=C(COC(=O)/C=C/c1cccc(Cl)c1)Nc1cccc(S(=O)(=O)NC2=NCCC2)c1	.	-	-80	.
O=C(CSc1ncccn1)N1CCCCCC1	.	-	-	.
COC(=O)c1cccc(NC(=O)c2nn(C)c(=O)c3ccccc23)c1	-	-83	-85	-
O=C(COC(=O)/C=C/c1ccc(Cl)cc1)Nc1cccc(S(=O)(=O)NC2=NCCCCC2)c1	.	-	-84	.
O=C(CSc1nnc(CNC(=O)c2cccc(C(F)(F)F)c2)o1)NCC1CCCO1 (configuration not stated)	-	-	-	-
COc1cc(NC(=O)c2cc([N+](=O)[O-])ccc2NC(=O)CNCc2ccccn2)cc(OC)c1	?	-91	-84	-
CC(=O)N1CCc2cc(S(=O)(=O)CCC(=O)NCc3ccc(F)cc3)ccc21	-	-	-	.
C=CCNC(=O)N1CCc2nc(CCCC)c3c(c2C1)CO[C@@H](C)C3	.	.	.	-[11.5 µM]
N/C(=N\N=C\c1ccc2c(c1)OCO2)SC1CC(=O)N(c2ccc(C(=O)O)cc2)C1=O (configuration not stated)	?	-	-	35µM
O=C(N/N=C/c1cn(Cc2cccc(F)c2)c2ccccc12)c1cc(O)cc(O)c1	-	-75	-72	-
Oc1ccc(CN2CCN(Cc3ccccc3)CC2)c2cccnc12	-	-93	-98	-
COc1cccc2c(SCC(=O)N/N=C/c3ccc(O)cc3O)cc(C)nc12	-	-79	-66	-
Cc1ccc(S(=O)(=O)Nc2ccc(O)c3cccnc23)cc1	?	-	-	10µM
CN(C)CCNc1cccc2sc3ccc(O)cc3c(=O)c12	.	?	-67	.
COc1ccc(NC(=O)c2cccc3c(-c4ccc(O)c(OC)c4)coc23)cc1	.	-	-	.
S=c1[nH]nc(-c2ccccn2)n1/N=C/c1ccc(Br)s1	-	-77	-	-
S=C1SCN(Cc2ccccn2)CN1Cc1ccco1	-	-80	?	-
CCOC(=O)CCCNC(=O)N1CCc2nc(-c3ccccc3)c3c(c2C1)CO[C@@H](C)C3	.	.	.	-[11.5 µM]
O=C(N/N=C\c1c(O)ccc2ccccc12)c1cncc(Br)c1	-	?	?	-[11.5 µM]
Cc1cc(SCc2ccccc2F)nc(=O)[nH]1	-	-	.	15.8µM
CCCCn1nnnc1C(c1ccccc1)N1CCN(c2ncccc2C(F)(F)F)CC1 (configuration not stated)	.	-	-	.
SMILES	MBNL1 CUG block	Six1-Eya2 inh	CtBP-E1A inh	PKM2 activator
Cc1c(Cl)cccc1NC(=S)N(CCN(C)C)C(C)c1ccccn1 (configuration not stated)	-	?	?	-
O=C(CCc1ccc(S(=O)(=O)N2CCOCC2)cc1)N/N=C/c1ccc(F)cc1F	-	-	-	-
COc1ccc(C(C)(NC(C)=O)c2nc(-c3ccccc3OC)cs2)cc1 (configuration not stated)	.	-	-	.
CSc1nnc(-c2cc3c(-c4ccccc4)nn(C)c3s2)n1C	-	-74	-74	-
Cc1ccc(S(=O)(=O)CC(=O)c2ccc([N+](=O)[O-])cc2)cc1	?	-	.	22µM
Cc1ccc(-n2c(SCC(=O)NCc3ccco3)nc3nc4c(cc3c2=O)COC(C)(C)C4)cc1	-	-	-	14µM
S=C(Nc1ccccc1)c1ccccn1	-	-84.3	-75.4	-
O=[N+]([O-])c1cc(F)cc(F)c1Nc1ccc(F)cc1	.	?	-66.7	.
O=C(N/N=C/c1ccc(-c2ccc(S(=O)(=O)Nc3ncccn3)cc2)o1)c1cc2ccccc2cc1O	-	-67	-	-
COc1ccc(CNC(=O)CCS(=O)(=O)c2ccc3c(c2)CCN3C(C)=O)cc1	-	-92	-	-[0.46 µM]
Nc1ccc(N=Nc2ccccc2)c2cccnc12	?	-65.2	-72.7	.
